Tests used:
[1] = target: Fibroblast growth factor receptor 4 (Homo sapiens) (UniProt P22455); settings: at 1 µM;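 further: reported figure is the averaged percent inhibition of FGFR4, from the GSK PKIS kinase screening panel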
[2] = target: Tyrosine-protein kinase Fgr (Homo sapiens) (UniProt P09769); settings: at 0.1 µM
[3] = target: Tyrosine-protein kinase Fgr (Homo sapiens) (UniProt P09769); settings: at 1 µM
[4] = target: Vascular endothelial growth factor receptor 1 (Homo sapiens) (UniProt P17948); settings: at 0.1 µM
[5] = target: Vascular endothelial growth factor receptor 1 (Homo sapiens) (UniProt P17948); settings: at 1 µM
[6] = target: Receptor-type tyrosine-protein kinase FLT3 (Homo sapiens) (UniProt P36888); settings: at 0.1 µM
[7] = target: Receptor-type tyrosine-protein kinase FLT3 (Homo sapiens) (UniProt P36888); settings: at 1 µM
[8] = tested on: T1, Receptor-type tyrosine-protein kinase FLT3 (Homo sapiens), P36888 [D835Y]; settings: at 0.1 µM
T1 sequence (whole entry): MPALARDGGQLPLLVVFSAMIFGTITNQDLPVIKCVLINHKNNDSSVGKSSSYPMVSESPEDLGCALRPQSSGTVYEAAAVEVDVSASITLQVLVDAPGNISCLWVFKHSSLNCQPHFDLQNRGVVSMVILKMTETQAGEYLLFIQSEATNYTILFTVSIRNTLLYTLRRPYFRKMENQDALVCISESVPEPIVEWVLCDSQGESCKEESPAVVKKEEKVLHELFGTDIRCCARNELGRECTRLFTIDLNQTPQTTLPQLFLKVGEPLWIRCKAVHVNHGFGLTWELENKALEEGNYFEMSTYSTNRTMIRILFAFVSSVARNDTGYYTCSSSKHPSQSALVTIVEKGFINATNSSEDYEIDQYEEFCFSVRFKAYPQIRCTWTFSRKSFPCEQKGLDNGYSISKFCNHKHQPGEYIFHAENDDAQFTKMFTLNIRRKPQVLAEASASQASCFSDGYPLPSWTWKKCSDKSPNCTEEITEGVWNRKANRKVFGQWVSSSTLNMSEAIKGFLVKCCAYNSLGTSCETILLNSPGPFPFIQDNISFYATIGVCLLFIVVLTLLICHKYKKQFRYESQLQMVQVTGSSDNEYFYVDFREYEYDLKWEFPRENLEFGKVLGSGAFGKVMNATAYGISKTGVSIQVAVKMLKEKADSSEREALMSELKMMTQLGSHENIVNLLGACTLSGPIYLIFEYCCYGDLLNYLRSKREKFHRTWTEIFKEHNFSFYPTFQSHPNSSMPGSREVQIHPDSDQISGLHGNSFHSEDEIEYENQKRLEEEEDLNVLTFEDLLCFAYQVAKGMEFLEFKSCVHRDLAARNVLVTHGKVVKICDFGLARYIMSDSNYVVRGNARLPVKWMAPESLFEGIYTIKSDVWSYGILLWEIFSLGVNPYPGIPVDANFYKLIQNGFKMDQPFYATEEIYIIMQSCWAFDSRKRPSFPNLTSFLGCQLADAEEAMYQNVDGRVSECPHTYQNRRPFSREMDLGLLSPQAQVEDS

[9] = target: Non-receptor tyrosine-protein kinase TYK2 (Homo sapiens) (UniProt P29597); settings: at 1 µM;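 further: values are mean percent inhibition of TYK2 kinase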
[10] = target: T2, Tyrosine-protein kinase receptor TYRO3 (Homo sapiens) (UniProt Q06418); settings: at 0.1 µM;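 further: reported percentages are averaged inhibition values of TYRO3 kinase activity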
T2 sequence (whole entry): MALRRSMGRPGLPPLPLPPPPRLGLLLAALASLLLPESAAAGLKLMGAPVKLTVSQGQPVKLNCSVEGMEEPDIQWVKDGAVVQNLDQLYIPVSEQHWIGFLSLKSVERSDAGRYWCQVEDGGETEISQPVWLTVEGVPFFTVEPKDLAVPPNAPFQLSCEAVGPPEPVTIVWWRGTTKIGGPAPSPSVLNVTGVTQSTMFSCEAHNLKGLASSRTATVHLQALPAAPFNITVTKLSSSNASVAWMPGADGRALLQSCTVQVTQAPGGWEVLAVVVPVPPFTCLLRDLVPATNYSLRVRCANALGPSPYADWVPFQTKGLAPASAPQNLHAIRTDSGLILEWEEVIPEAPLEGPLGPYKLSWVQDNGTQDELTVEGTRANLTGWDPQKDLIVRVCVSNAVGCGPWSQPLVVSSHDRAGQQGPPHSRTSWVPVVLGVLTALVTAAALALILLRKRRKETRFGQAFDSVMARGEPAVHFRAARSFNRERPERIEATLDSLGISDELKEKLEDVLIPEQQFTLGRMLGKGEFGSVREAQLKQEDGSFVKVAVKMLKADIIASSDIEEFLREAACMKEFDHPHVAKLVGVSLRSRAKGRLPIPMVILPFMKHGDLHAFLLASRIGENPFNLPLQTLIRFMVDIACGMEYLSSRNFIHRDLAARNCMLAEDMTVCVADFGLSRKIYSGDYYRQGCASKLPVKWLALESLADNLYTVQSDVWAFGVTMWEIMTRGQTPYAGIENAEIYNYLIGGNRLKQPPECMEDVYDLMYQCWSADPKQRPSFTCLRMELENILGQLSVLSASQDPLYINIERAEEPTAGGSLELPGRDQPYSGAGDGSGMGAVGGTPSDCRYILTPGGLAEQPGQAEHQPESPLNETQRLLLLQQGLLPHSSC

Chain of Fibroblast growth factor receptor 4 (Homo sapiens) (P22455 22-802 limits assumed): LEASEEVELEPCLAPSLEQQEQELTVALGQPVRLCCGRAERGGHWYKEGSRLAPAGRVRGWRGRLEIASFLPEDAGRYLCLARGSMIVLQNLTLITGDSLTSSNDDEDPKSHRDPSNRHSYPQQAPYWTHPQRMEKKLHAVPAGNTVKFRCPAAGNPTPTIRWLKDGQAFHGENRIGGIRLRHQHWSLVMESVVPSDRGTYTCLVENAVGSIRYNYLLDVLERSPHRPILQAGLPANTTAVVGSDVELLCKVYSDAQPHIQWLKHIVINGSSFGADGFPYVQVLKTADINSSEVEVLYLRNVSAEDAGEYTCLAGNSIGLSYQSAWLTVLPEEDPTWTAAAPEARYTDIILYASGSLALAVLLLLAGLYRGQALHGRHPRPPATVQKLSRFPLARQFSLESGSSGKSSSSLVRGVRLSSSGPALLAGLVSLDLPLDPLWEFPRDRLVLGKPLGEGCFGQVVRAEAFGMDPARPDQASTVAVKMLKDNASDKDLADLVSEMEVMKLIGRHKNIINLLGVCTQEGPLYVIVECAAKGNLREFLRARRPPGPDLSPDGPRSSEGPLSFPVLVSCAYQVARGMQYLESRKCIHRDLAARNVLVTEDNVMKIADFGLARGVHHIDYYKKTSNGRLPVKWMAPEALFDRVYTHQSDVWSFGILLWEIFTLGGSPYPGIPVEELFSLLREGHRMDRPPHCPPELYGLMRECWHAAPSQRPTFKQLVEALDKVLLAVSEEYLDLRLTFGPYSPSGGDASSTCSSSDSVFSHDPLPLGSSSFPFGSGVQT
Chain of Tyrosine-protein kinase Fgr (Homo sapiens) (P09769 2-529 limits assumed): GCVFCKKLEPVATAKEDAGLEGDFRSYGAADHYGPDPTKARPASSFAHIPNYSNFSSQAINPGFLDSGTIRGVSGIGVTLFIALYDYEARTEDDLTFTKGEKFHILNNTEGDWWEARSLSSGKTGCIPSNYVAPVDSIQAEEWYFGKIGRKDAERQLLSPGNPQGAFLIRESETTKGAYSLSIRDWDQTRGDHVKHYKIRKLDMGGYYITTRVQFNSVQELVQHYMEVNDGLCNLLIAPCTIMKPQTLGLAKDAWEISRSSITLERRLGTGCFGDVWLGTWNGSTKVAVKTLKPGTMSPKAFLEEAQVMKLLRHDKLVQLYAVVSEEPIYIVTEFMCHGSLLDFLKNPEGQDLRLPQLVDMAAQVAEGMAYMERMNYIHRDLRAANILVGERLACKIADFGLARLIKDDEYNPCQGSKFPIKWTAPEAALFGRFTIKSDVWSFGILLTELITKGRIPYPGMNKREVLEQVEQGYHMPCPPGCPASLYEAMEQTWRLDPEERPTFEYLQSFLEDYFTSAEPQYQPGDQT
Chain of Non-receptor tyrosine-protein kinase TYK2 (Homo sapiens) (P29597 whole entry): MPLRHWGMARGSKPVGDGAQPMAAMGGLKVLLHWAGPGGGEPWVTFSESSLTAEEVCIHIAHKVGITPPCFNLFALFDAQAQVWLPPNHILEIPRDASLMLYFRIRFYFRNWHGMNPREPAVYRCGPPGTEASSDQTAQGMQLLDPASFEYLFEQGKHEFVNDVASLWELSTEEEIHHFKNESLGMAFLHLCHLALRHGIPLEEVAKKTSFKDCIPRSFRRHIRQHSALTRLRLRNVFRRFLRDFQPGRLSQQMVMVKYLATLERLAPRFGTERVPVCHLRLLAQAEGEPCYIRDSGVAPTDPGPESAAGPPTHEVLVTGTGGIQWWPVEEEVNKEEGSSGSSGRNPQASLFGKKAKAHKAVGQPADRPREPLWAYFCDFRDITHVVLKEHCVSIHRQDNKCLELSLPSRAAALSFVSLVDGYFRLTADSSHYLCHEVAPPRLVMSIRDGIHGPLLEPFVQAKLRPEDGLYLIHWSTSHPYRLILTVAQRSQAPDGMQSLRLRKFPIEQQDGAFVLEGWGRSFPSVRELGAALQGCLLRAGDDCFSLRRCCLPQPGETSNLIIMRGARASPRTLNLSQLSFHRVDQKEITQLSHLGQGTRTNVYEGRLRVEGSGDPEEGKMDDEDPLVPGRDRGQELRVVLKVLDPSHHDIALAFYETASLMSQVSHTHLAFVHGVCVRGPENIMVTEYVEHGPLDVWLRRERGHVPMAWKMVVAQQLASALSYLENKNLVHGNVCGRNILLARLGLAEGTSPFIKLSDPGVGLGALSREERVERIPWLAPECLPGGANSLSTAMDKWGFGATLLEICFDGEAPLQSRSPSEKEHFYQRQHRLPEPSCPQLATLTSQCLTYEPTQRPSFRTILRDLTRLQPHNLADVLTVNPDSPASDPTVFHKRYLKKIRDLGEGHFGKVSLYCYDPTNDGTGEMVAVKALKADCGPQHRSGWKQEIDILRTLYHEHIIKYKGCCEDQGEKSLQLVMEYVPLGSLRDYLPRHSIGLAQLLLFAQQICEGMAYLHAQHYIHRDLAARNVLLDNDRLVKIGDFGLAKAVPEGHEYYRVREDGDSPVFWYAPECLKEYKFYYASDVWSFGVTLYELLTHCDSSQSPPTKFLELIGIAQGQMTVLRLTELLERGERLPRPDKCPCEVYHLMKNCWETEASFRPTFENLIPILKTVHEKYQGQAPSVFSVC
Chain of Vascular endothelial growth factor receptor 1 (Homo sapiens) (P17948 whole entry): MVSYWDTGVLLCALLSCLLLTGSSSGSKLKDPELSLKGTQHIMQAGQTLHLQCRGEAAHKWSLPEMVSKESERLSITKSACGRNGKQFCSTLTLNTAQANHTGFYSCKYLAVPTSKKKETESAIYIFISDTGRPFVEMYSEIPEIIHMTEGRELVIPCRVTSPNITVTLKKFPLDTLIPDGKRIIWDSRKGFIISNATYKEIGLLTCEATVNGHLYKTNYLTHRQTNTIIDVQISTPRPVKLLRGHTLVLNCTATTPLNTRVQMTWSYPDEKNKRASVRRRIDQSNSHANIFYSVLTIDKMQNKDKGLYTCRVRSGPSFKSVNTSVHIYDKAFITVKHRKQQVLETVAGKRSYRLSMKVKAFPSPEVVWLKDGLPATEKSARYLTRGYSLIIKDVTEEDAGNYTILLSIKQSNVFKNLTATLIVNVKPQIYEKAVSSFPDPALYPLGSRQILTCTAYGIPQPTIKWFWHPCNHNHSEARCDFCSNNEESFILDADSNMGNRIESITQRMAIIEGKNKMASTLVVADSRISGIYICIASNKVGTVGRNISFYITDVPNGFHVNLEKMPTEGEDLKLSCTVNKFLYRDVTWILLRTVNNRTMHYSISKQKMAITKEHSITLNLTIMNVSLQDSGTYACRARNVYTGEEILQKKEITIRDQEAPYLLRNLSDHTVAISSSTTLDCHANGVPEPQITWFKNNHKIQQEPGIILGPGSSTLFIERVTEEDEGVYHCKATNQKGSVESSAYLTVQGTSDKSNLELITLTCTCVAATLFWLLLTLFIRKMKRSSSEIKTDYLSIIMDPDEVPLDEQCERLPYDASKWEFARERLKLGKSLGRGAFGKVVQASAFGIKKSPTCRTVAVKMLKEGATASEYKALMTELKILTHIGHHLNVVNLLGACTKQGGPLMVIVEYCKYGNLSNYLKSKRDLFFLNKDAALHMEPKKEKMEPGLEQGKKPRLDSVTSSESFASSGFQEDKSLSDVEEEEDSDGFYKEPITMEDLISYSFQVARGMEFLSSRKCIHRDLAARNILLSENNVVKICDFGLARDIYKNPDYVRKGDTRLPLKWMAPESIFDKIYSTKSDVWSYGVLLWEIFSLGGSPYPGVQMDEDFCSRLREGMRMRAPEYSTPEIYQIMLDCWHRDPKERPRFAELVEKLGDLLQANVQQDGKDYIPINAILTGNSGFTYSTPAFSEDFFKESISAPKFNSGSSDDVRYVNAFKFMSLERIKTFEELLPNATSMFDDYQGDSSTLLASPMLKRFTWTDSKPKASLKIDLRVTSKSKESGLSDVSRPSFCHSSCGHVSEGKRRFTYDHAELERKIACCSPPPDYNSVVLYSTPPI

Compound	inhibition [1] [%]	inhibition [2] [%]	inhibition [3] [%]	inhibition [4] [%]	inhibition [5] [%]	inhibition [6] [%]	inhibition [7] [%]	inhibition [8] [%]	inhibition [9] [%]	inhibition [10] [%]
O=C1Nc2ccccc2/C1=C/Nc1ccc2[nH]c(=O)[nH]c2c1	11.4	11.3	26.5	11	30.1	26.6	74	17.5	18.7	5.57
CCn1c(-c2nonc2N)nc2c(C#CC(C)(C)O)nc(OCCNC)cc21	1.88	0.15	3.62	1.71	10.2	1.46	4.57	-1.99	-2.59	2.56
NC(=O)c1cccc(Nc2nccc(Nc3cccc(F)c3)n2)c1	1.79	5.52	30	1.29	16.4	3.08	16.5	1.55	32.4	10.5
COc1cccc(-n2ncc3c(N/N=C/c4ccc(C)cc4)ncnc32)c1	1.93	3.81	18.9	-0.93	0.15	0.84	5.84	2.71	-1.47	1.83
OCc1ccc(-c2nc(-c3ccccn3)c(-c3ccc4c(c3)OCO4)[nH]2)cc1	4.36	3.43	8.26	0.94	2.09	3.25	5.93	0.22	-3.23	3.25
Cc1cc(-c2ccccn2)cc(C)c1/C=C/c1cncc(-c2nn[nH]n2)c1	-0.54	2.37	18.2	-0.29	1.74	5.83	3.4	-7.99	-2.42	0.01
NC(=O)c1sc(-n2cnc3ccccc32)cc1OCc1ccccc1Br	0.92	1.44	6.14	-0.01	4.57	2.74	1	-6.76	-4.77	1.17
Cc1ccc(NC(=O)CC2CC2)cc1-c1ccc(C(=O)NCC2CC2)cc1	1.67	7.45	6.65	-0.36	1.74	1.93	3.21	-2.84	-2.78	2.48
COc1cc2ncnc(Nc3ccc(C)c(O)c3)c2cc1OC	4.07	15.3	46.2	74.6	93.2	0.71	3.03	-2.6	-3.35	6.68
Oc1cccc(-c2nc(-c3ccccc3)[nH]c2-c2ccncc2)c1	1.85	5.71	19.5	10.6	43.8	5.28	19.5	0.36	-1.42	3.99
NS(=O)(=O)c1cccc(-c2cc3ccncc3cc2OCc2ccccc2)c1	3.21	1.58	7.39	1.89	3.8	4.34	2.96	1.09	-5.35	2.68
Cc1ccc2c(-c3ccnc(Nc4ccc5c(c4)OCCO5)n3)c(-c3ccc(C(F)(F)F)cc3)nn2n1	2.08	4.97	18.4	-1.27	-0.4	2.13	0.3	-5.65	0.31	-0.13
CCCN1CCCC(c2ccc(Nc3nc(Nc4cc(F)ccc4C(N)=O)c4cc[nH]c4n3)c(OC)c2)C1 (stereo not given)	12.2	4.94	7.28	2.54	0.66	3.86	13.1	5.98	-3.62	4.74
FC(F)(F)c1ccc(-c2nn3ncccc3c2-c2ccnc(Nc3ccc4c(c3)OCCO4)n2)cc1	11.7	25.6	61.1	1.91	4.89	1.7	0.28	4.42	5.73	1.27
CCn1c(-c2nonc2N)nc2ccc(F)cc21	2.77	4.5	1.73	3.79	2.76	2.66	2.44	-1.29	-4.18	3.03
ON=C1CCc2cc(-c3nc(C4CCNCC4)[nH]c3-c3ccncc3)ccc21	1.91	-1.48	2.99	0.48	0.61	-2.95	0.24	-4.99	-0.2	0.16
Nc1nccc(-c2c(-c3ccc(F)cc3)ncn2CCCN2CCOCC2)n1	-1.03	2.89	3.22	0.15	-0.18	-0.59	3.31	-5.08	-1.83	3.82
CN(C)C(=O)O[C@H]1CN[C@H](C#Cc2cc3ncnc(Nc4ccc(OCc5cccc(F)c5)c(Cl)c4)c3s2)C1	1.39	1.56	4.75	1.8	2.23	-0.55	0.66	3.22	-2.89	2.23
N#Cc1c(NC(=O)c2ccccc2F)sc2c1CCCC2	-0.54	1.26	1.21	-1.64	-1.09	0.49	-1.06	-2.89	0.85	-1.29
C[C@@H](Oc1cc(-n2cnc3ccc(OC[C@@H](O)CO)cc32)sc1C(N)=O)c1ccccc1Cl	0.23	0.03	4.04	-1.57	-1.26	0.49	5.21	-3.1	2.03	-0.16

Compound	inhibition [1] [%]	inhibition [2] [%]	inhibition [3] [%]	inhibition [4] [%]	inhibition [5] [%]	inhibition [6] [%]	inhibition [7] [%]	inhibition [8] [%]	inhibition [9] [%]	inhibition [10] [%]
Cc1cc(Cl)cc2c1NC(=O)C2=NNc1ccc(S(N)(=O)=O)cc1	2.64	4.99	2.96	0.01	-0.12	2.63	1.85	-2.63	0.66	1.11
CC(C)c1ccc(Nc2nccc(-c3cnn4ncccc34)n2)cc1	3.28	3.66	7.87	3.33	10.9	16.1	61.1	1.27	-0.13	2.38
COc1cc(/C=N/Nc2ncnc3c2cnn3C(C)C)ccc1O	1.4	9.02	40.4	-0.74	3.88	2.52	22.7	-2.61	4.77	4.41
CN(C)CCCn1c(-c2nonc2N)nc2cnccc21	1.11	1.37	2.22	1.09	2.77	2.53	1.85	-5.34	-2.04	1.74
Nc1nccc(C#Cc2cncnc2Nc2ccc(OCc3cccc(F)c3)c(Cl)c2)n1	-2.31	0.12	4.81	2.06	3.36	0.89	3.87	3.95	-1.09	3.02
COC(=O)c1ccc2c(c1)C(=Cc1cc(Br)c(O)c(Br)c1)C(=O)N2	3.36	0.15	9.32	2.43	2.64	5.48	7.6	-0.04	51.5	2.46
COc1cc2ncn(-c3cc(OCc4ccccc4S(C)(=O)=O)c(C#N)s3)c2cc1OC	1.47	15.2	59.6	3.31	15.7	3.03	11.6	5.25	1.09	4.94
CCS(=O)(=O)c1ccc(OC)c(Nc2nccc(N(C)c3ccc4c(C)n[nH]c4c3)n2)c1	11.3	23.1	61.6	60.8	91.2	6.38	6.74	-7.67	-2.86	1.44
COc1cccc(-n2ncc3c(N/N=C/c4ccc(S(C)(=O)=O)cc4)ncnc32)c1	-1.16	28.5	64	5.44	18.8	8.26	27.9	18.6	1.37	10.6
Cc1ccc2c(c1)/C(=N/Nc1ccc(S(N)(=O)=O)cc1)C(=O)N2	-0.45	-0.72	9.99	0.83	7.86	13.6	61.7	-0.36	1.67	-0.02
Cc1ccc(O)cc1Nc1ccnc2ccc(S(C)(=O)=O)cc12	9.15	76.2	81.8	22.2	72.6	2.73	4.94	-0.25	9.66	4.42
COc1ccc(-c2nn3ncccc3c2-c2ccnc(Nc3cccc(C(F)(F)F)c3)n2)cc1	0.55	10.2	42.1	4.29	10.2	1.01	1.12	-4.47	-0.27	1.68
Cc1ccc2c(-c3ccnc(Nc4cccc(C(F)(F)F)c4)n3)c(-c3ccccc3)nn2n1	0.17	36.8	71	2.37	21.2	1.89	10.2	3.67	-1.51	2.7
[O-][S+]1CCN(Cc2ccc(-c3ccc4ncnc(Nc5ccc(OCc6ccccc6)c(Cl)c5)c4c3)o2)CC1	-0.87	-0.44	8.63	-0.09	1.05	5.36	2.27	0.74	-0.57	0.39
COc1cc2ncnc(Nc3ccc4c(cnn4Cc4ccccc4)c3)c2cc1OC	-0.35	18.4	44.2	0.61	3.06	4.33	5.83	-2.99	-3.38	1.85
COC(=O)Nc1nc2cc(Oc3ccc(NC(=O)Nc4cccc(Br)c4)cc3)ccc2[nH]1	2.05	4.68	2.98	33	53.7	32.8	56.7	-2.2	0.6	6.92
Cc1nc(-c2ccccc2)n2nc(NCCCN3CCOCC3)ncc12	3.35	2.33	4.11	2.94	-1.07	2.39	4.33	-0.33	0.82	0.92
Nc1ccc(C#Cc2cncnc2Nc2ccc(OCc3cccc(F)c3)c(Cl)c2)cc1	1.61	3.78	4.78	0.39	1.35	0.49	2.64	1.46	-2.76	2.47
N#Cc1cccc(Nc2nccc(-c3cnn4ncccc34)n2)c1	5.22	11.1	41.7	8.37	28.3	18.5	68	7.57	11	7.97
